The structures appear in SMILES notation. The panel holds about 83,000 compounds, 20% with a hit somewhere; the sample as a whole holds those more often.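 Single-concentration screen, 48 h exposure, 96-well plates. Endpoint: percent growth. Below 10 = active.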 Values without a mark were called inactive. Active and inactive are the calls of the source.

The test system of one assay is SK-MEL-2 melanoma. Put plainly: NCI-60 one-dose screen, 48 h (100 = growth as untreated, 0 = no growth, -100 = all killed). The following applies: 10 µM unless noted.
For the compound `C=CCn1c(C)nc2cc(Nc3nc(N4CCCC4)nc4ccccc34)ccc21`, the growth was 109%.

With `Cc1ccc(/C=C/c2c(C(=O)/C=C/c3ccc(Cl)cc3)c(C)nc3ccccc23)cc1`, the growth was 8.94% (active).

Consider `COc1cc(/C=C/C(=O)c2cccc(-n3cc(-c4ccccc4)[nH]c3=O)c2)ccc1O`, for which the growth was 56.5%.

Turning to `C=CCOC1=CC(=O)c2ccccc2C1=O`, the growth was 60.5%.

As for `Cn1cc(-c2csc(-c3ccccc3)n2)c2cccnc21`, the growth is -48.2% [100 µM] (active).

Turning to `c1ccc(-c2nc([P+](c3ccccc3)(c3ccccc3)c3ccccc3)c(N3CCOCC3)o2)cc1`, the growth is -25.3% (active).

With `O=C(COc1ccc(/C=C2\Oc3ccccc3C2=O)cc1)Nc1nc2c(s1)CCCC2`, the growth is 84%.

Regarding `COc1ccc(C2c3ccc4ccccc4c3Oc3nc(C)[nH]c(=O)c32)cc1` (centres undefined), the growth is 112%.

For the compound `CN(C)c1ccc(-c2ccc3[nH]c(=O)nc(-c4ccccc4)c3c2)cn1`, the growth was 22.8%.

With `O=C1/C(=C\c2c[nH]c3ccccc23)c2ccccc2N1c1c(Cl)cccc1Cl`, the growth was 15.8%.

With `O=C1N=c2cc3c(cc2=C/C1=C/c1sc(=S)n(CCc2ccc(O)cc2)c1O)OCCO3`, the growth was 82.9%.

For the compound `Cc1cc(NCCCCNc2ccnc3cc(Cl)ccc23)nc(Nc2ccc(C(=O)N3CCCC3)cc2)n1`, the growth is 91.2%.

With `CC(C)CCC[C@@H](C)[C@H]1CC[C@H]2[C@@H](Nc3ccc(O)cc3)CCC[C@]12C`, the growth was 86.1%.

Consider `O=C(c1ccccc1)c1c(/C=C/c2ccc(Cl)cc2)nc2ccccc2c1/C=C/c1cccs1`, for which the growth is 103%.

On to `CC(=O)n1c(-c2ccc(Cl)cc2)nc2c(c1=O)C(c1ccc(Cl)cc1)c1sc3c(Cl)cccc3c1O2` (centres undefined), for which the growth was 7.32% (active).

With `CN1CCN(CCCOc2ccc3nc(Nc4ccc(F)c(F)c4)ccc3c2)CC1`, the growth was 54.4%.

With `CS(=O)c1cccc(-c2ccc3nc(N)n(-c4ccc(C(F)(F)F)cc4)c(=O)c3c2)c1` (centres undefined), the growth was 98.2%.

On to `COc1ccc2[nH]c(O)c(/C=c3/cc4c(c(-c5ccc(F)c(OC)c5)n3)=Nc3ccccc3-4)c2c1`, for which the growth is 96.3%.

On to `CC(=O)C(C)Cc1cc2c(cc1C)C(C)(C)CCC2(C)C` (centres undefined), for which the growth was 94.8%.

For `COc1cc(/C=C2\C(=O)ON=C2C)cc(OC)c1OC`, the growth was 113%.

On to `CCCCn1c(=O)c2c(nc3n2CCCN3CCc2ccc(OCC(=O)NCCN(CC)CC)cc2)n(CCCC)c1=O`, for which the growth is 73.8%.

In the case of `COc1cc2c(cc1-c1c(C)noc1C)ncc1nc(C3CCC(F)(F)CC3)n(C3CCC(OC(F)F)CC3)c12` (centres undefined), the growth is 46%.

With `CCN(CCNc1ccc(C)c2sc3ccccc3c(=O)c12)CC(C)(C)O`, the growth was 77.3%.

On to `CCCCCCCCCCCCCCCCCCOc1ccccc1CC(=O)OCCC[N+](C)(C)C`, for which the growth is 87.7%.

As to `COc1ccc(C(=NN=C(N)N)c2ccc(OC)cc2)cc1`, the growth is 32.3%.

For `Cc1c(C(=O)N[C@@H](Cc2ccccc2)C(=O)C(=O)NCCc2ccccc2)[nH]c2ccccc2c1=O`, the growth is 111%.

Consider `CC1(c2ccccc2)NC(=O)N(NC(=O)CSc2nc(-c3cccs3)nc3ccccc23)C1=O` (centres undefined), for which the growth is 89.8%.

In the case of `CCN(CC)Cc1cccc(C(=O)OC)c1`, the growth was 100%.

For the compound `CCCCc1ccc(Nc2ccc(Nc3ccc(CCCC)cc3S(=O)(=O)O)c3c2C(=O)c2ccccc2C3=O)c(S(=O)(=O)O)c1`, the growth is 67.1%.

For the compound `O=C(Nc1ccc(Cl)cc1)Nc1ccc(Cl)c(C(F)(F)F)c1`, the growth was 3.63% (active).

As to `COc1cc(/C=N/Nc2ncc(-c3cc4cc5c(cc4o3)OCO5)s2)cc(OC)c1OC`, the growth is 79.7%.

In the case of `COc1ccc(-c2nc3c(N)c(CO)c(C)nc3o2)cc1`, the growth was 105%.

`c1ccc(Nc2nc(-c3ccccn3)cs2)nc1`: the growth is 27.6%.

Regarding `Cc1ccc(S(=O)(=O)Oc2cc(OS(=O)(=O)c3ccc(C)cc3)cc(OS(=O)(=O)c3ccc(C)cc3)c2)cc1`, the growth was 91.5%.

On to `COc1ccc(NC(=O)c2nc(-c3cc(OC)c(OC)c(OC)c3)n(-c3cccc4ccccc34)n2)cc1OC`, for which the growth was 43.7%.

For `COc1ccc(C2C(c3nn[nH]n3)=C(N)Oc3c2ccc2ccccc32)cc1` (centres undefined), the growth is 61.5%.

The next assay concerns EKVX NSCLC. The description is as above. The conditions noted are these: 10 µM unless noted.
For `C=CCn1c(C)nc2cc(Nc3nc(N4CCCC4)nc4ccccc34)ccc21`, the growth was 97.7%.

`Cc1ccc(/C=C/c2c(C(=O)/C=C/c3ccc(Cl)cc3)c(C)nc3ccccc23)cc1`: the growth was 17.6%.

With `COc1cc(/C=C/C(=O)c2cccc(-n3cc(-c4ccccc4)[nH]c3=O)c2)ccc1O`, the growth was 70.7%.

In the case of `C=CCOC1=CC(=O)c2ccccc2C1=O`, the growth is 116%.

Turning to `Cn1cc(-c2csc(-c3ccccc3)n2)c2cccnc21`, the growth is 4.11% [100 µM] (active).

Regarding `c1ccc(-c2nc([P+](c3ccccc3)(c3ccccc3)c3ccccc3)c(N3CCOCC3)o2)cc1`, the growth was 14.9%.

In the case of `O=C(COc1ccc(/C=C2\Oc3ccccc3C2=O)cc1)Nc1nc2c(s1)CCCC2`, the growth was 26.4%.

`COc1ccc(C2c3ccc4ccccc4c3Oc3nc(C)[nH]c(=O)c32)cc1` (centres undefined): the growth is 103%.

With `CN(C)c1ccc(-c2ccc3[nH]c(=O)nc(-c4ccccc4)c3c2)cn1`, the growth was 58.5%.

On to `O=C1/C(=C\c2c[nH]c3ccccc23)c2ccccc2N1c1c(Cl)cccc1Cl`, for which the growth is -5.29% (active).

As for `Cc1cc(/C=C\c2ccc3ccccc3[n+]2C)c(O)c2ncccc12`, the growth is 18.7%.

On to `O=C1N=c2cc3c(cc2=C/C1=C/c1sc(=S)n(CCc2ccc(O)cc2)c1O)OCCO3`, for which the growth was 61.3%.

For `N#Cc1nc(C#N)c(Sc2ccccc2)c(Sc2ccccc2)c1Sc1ccccc1`, the growth was 8.11% (active).

As for `Cc1cc(NCCCCNc2ccnc3cc(Cl)ccc23)nc(Nc2ccc(C(=O)N3CCCC3)cc2)n1`, the growth is 79%.

With `CC(C)CCC[C@@H](C)[C@H]1CC[C@H]2[C@@H](Nc3ccc(O)cc3)CCC[C@]12C`, the growth was 109%.

Take `O=C(c1ccccc1)c1c(/C=C/c2ccc(Cl)cc2)nc2ccccc2c1/C=C/c1cccs1`: the growth is 88.2%.

With `CC(=O)n1c(-c2ccc(Cl)cc2)nc2c(c1=O)C(c1ccc(Cl)cc1)c1sc3c(Cl)cccc3c1O2` (centres undefined), the growth is 32.9%.

For `CN1CCN(CCCOc2ccc3nc(Nc4ccc(F)c(F)c4)ccc3c2)CC1`, the growth was 61.7%.

As to `CS(=O)c1cccc(-c2ccc3nc(N)n(-c4ccc(C(F)(F)F)cc4)c(=O)c3c2)c1` (centres undefined), the growth is 108%.

With `COc1ccc2[nH]c(O)c(/C=c3/cc4c(c(-c5ccc(F)c(OC)c5)n3)=Nc3ccccc3-4)c2c1`, the growth is 89.5%.

On to `CC(=O)C(C)Cc1cc2c(cc1C)C(C)(C)CCC2(C)C` (centres undefined), for which the growth was 94.4%.

Regarding `COc1cc(/C=C2\C(=O)ON=C2C)cc(OC)c1OC`, the growth was 97.8%.

`CCCCn1c(=O)c2c(nc3n2CCCN3CCc2ccc(OCC(=O)NCCN(CC)CC)cc2)n(CCCC)c1=O`: the growth is 70.5%.

`COc1cc2c(cc1-c1c(C)noc1C)ncc1nc(C3CCC(F)(F)CC3)n(C3CCC(OC(F)F)CC3)c12` (centres undefined): the growth was 53.9%.

Consider `CCN(CCNc1ccc(C)c2sc3ccccc3c(=O)c12)CC(C)(C)O`, for which the growth is 101%.

`CCCCCCCCCCCCCCCCCCOc1ccccc1CC(=O)OCCC[N+](C)(C)C`: the growth was 79%.

On to `COc1ccc(C(=NN=C(N)N)c2ccc(OC)cc2)cc1`, for which the growth was 81.9%.

Take `Cc1c(C(=O)N[C@@H](Cc2ccccc2)C(=O)C(=O)NCCc2ccccc2)[nH]c2ccccc2c1=O`: the growth was 97.1%.

Turning to `CC1(c2ccccc2)NC(=O)N(NC(=O)CSc2nc(-c3cccs3)nc3ccccc23)C1=O` (centres undefined), the growth is 93%.

As to `CCN(CC)Cc1cccc(C(=O)OC)c1`, the growth is 95.7%.

As for `CCCCc1ccc(Nc2ccc(Nc3ccc(CCCC)cc3S(=O)(=O)O)c3c2C(=O)c2ccccc2C3=O)c(S(=O)(=O)O)c1`, the growth was 83.3%.

With `O=C(Nc1ccc(Cl)cc1)Nc1ccc(Cl)c(C(F)(F)F)c1`, the growth was -3.9% (active).

Consider `COc1cc(/C=N/Nc2ncc(-c3cc4cc5c(cc4o3)OCO5)s2)cc(OC)c1OC`, for which the growth is 71.4%.

As to `COc1ccc(-c2nc3c(N)c(CO)c(C)nc3o2)cc1`, the growth is 95.7%.

For the compound `c1ccc(Nc2nc(-c3ccccn3)cs2)nc1`, the growth is 30.7%.

Take `Cc1ccc(S(=O)(=O)Oc2cc(OS(=O)(=O)c3ccc(C)cc3)cc(OS(=O)(=O)c3ccc(C)cc3)c2)cc1`: the growth was 106%.

As to `COc1ccc(NC(=O)c2nc(-c3cc(OC)c(OC)c(OC)c3)n(-c3cccc4ccccc34)n2)cc1OC`, the growth was 44.6%.

Take `COc1ccc(C2C(c3nn[nH]n3)=C(N)Oc3c2ccc2ccccc32)cc1` (centres undefined): the growth was 83.4%.
